From PubChem BioAssay
HTT ATP protect – qHTS Multiplex Assay to Identify Dual Action Probes in a Cell Model of Huntington: Cytoprotection (ATP); Potency, µM (doses to about 56.4 µM), usual class: activators; PC12 HTT-Q103 induced, cytoprotection, ATP luminescence, 40 h; 0.14% of 230,000 active; further: nearly all actives have a fitted effect of over 45% in size
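Huntington model: PC12 line, ecdysone-inducible HTTQ103 exon1–GFP, tebufenozide 100 nM. Test articles in a dose series. Endpoint luminescence from cellular ATP.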
ALDH1A1 block – qHTS Assay for Inhibitors of Aldehyde Dehydrogenase 1 (ALDH1A1) | Potency, µM (doses to about 75.3 µM), actives largely listed as inhibitors | Aldehyde dehydrogenase 1A1 (Homo sapiens), P00352 | AID 1030, 2008 | Purified ALDH1A1, NADH fluorescence, propionaldehyde substrate | 7.3% of 220,000 active; active means well fitted inhibition curve with a large enough effect, not every such curve was filed as active; inconclusive means small, poorly fitted or top-dose-only effect, or another doubt; inactive means no such curve, though single readings can be large or run the other way
Target sequence (P00352 whole entry, looked up): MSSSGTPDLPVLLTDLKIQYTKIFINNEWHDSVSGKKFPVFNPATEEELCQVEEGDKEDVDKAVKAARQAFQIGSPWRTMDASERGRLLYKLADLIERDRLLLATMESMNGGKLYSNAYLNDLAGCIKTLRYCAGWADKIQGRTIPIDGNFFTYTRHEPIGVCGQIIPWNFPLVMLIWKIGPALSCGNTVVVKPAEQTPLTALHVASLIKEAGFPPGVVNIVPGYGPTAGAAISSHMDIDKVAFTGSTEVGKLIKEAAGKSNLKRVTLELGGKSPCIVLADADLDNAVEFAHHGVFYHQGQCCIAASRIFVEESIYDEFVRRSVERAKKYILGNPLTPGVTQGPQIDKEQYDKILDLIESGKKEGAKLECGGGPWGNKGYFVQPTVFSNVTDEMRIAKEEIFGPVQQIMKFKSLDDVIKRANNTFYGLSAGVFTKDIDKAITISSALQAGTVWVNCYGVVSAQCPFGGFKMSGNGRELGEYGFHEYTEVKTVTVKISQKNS
LMNA splice mod – qHTS Assay for Modulators of Lamin A Splicing; HeLa LMNA splicing GFP/RFP minigene ratio, 48 h; Potency, µM (doses to about 46.1 µM), actives largely listed as inhibitors; 0.01% of 200,000 active; AID 1487, 2009; active means well fitted inhibition curve with a large enough effect in the signal ratio, with a control signal flat, not every such curve was filed as active; inconclusive means small, poorly fitted or top-dose-only effect, or effect the other way, or a change in a side signal; the % refers to the signal ratio
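Read-out is the ratio of GFP to DsRed2 object intensity, acquired by 488 nm laser-scanning cytometry on HeLa lamin A-EGFP minigene reporter cells. Compound incubation 48 hrs at 37 °C in Opti-MEM with 2% FBS; DMSO 0.5% final.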
HPGD block – qHTS Assay for Inhibitors of HPGD (15-Hydroxyprostaglandin Dehydrogenase); purified HPGD, NADH fluorescence kinetic, PGE2 substrate; 4.3% of 150,000 active; AID 894, 2007; Potency, µM, actives largely listed as inhibitors; active means well fitted inhibition curve with a large enough effect, not every such curve was filed as active; inconclusive means small, poorly fitted or top-dose-only effect, or another doubt; inactive means no such curve, though single readings can be large or run the other way
Target sequence (P15428 whole entry, looked up): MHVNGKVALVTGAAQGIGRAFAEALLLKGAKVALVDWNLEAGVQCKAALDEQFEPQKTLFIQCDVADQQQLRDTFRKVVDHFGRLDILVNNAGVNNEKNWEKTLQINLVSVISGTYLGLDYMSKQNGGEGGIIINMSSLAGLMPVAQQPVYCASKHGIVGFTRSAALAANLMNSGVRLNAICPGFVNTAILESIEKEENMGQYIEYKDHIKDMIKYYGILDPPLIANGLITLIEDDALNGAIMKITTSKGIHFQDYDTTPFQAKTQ
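NADH formation kinetics: reaction with 30 uM PGE2 and 1 mM NAD+ (final), 20 nM enzyme, Tris-HCl pH 8 with Tween 20, after 15 min compound preincubation at room temperature. Fluorescence change, last versus first of five reads.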
HttQ103 aggreg – qHTS Multiplex Assay to Identify Dual Action Probes in a Cell Model of Huntington: Aggregate Formation (GFP). PC12 HttQ103-GFP aggregates, Acumen cytometry, 40 h. Potency, µM (series often up to 46.1 µM), usual class: inhibitors. 1.1% of 220,000 active; further: nearly all actives have a fitted effect of over 60% in size
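Multiplexed with ATP-based cell death, this channel scores GFP aggregates in PC12 cells expressing inducible HTTex1-Q103-GFP. Induction used 100 nM tebufenozide; compounds were tested in concentration series.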
KinaseGlo FLuc – Counterscreen for Luciferase (Kinase-Glo TM) Inhibition. Potency, µM (doses to about 38.3 µM), actives largely listed as inhibitors. AID 1379, 2008. Luciferin 4-monooxygenase (Photuris pensylvanica), Q27757. 0.28% of 200,000 active. Kinase-Glo luciferase, ATP luminescence, 8 min; further: nearly all actives have a fitted effect of over 60% in size
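Kinase-Glo luciferase light output from ATP and luciferin was measured with 10 uM ATP, within the enzyme's linear range. Buffer: 50 mM imidazole pH 7.2, 50 mM KCl, 7 mM MgCl2, 0.01% Tween 20, 0.05% BSA; luminescence read after 8 min at ambient temperature.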
Large screens that a line does not name were inactive. A selection: hits, their analogues and other compounds. The true share with any hit is near 9%. Unless noted, the call rests on the fitted dose curve; in most records, active means well fitted curve in the direction sought with a large enough effect; inconclusive means small, poorly fitted or top-dose-only effect, or another doubt; inactive means no such curve, though single readings can be large; an effect the other way counts as inactive or inconclusive.

Cn1nc(C(C)(C)C)cc1C(=O)NCc1ccc(N2CCCC2=O)cc1	LMNA splice mod inconclusive, HttQ103 aggreg 1.8µM
Cc1nc2cnc(Nc3ccccc3)nc2n(C)c1=O	none (no result: LMNA splice mod, HttQ103 aggreg)
CCn1c(SCC(=O)Nc2nccs2)nnc1-c1cc2cccc(OC)c2o1	none
CC(=O)c1cnc2cc(C)nn2c1C	none
COc1ccc2c(c1OC)C(=O)N1c3ccccc3N=C(c3ccc([N+](=O)[O-])cc3)CC21 (configuration not stated)	ALDH1A1 block 10µM, HPGD block 35µM
O=c1c(Cl)c(Cl)cnn1Cc1ccccc1Cl	LMNA splice mod inconclusive
OC1(c2cccs2)CN(c2ccc(Br)cc2)C2=[N+]1CCCS2 (configuration not stated)	none (no result: ALDH1A1 block, LMNA splice mod, HPGD block, KinaseGlo FLuc)
COc1cccc(OCC(=O)NC2CC(=O)N(c3ccc4c(c3)OCCO4)C2)c1 (configuration not stated)	none (no result: HTT ATP protect, ALDH1A1 block, HPGD block, HttQ103 aggreg, KinaseGlo FLuc)
Cn1c(SCC(=O)Nc2nc3c(s2)CCCC3)nnc1-c1ccccc1	none
CCCCCCCCCS(=O)(=O)N/N=C/c1cccc([N+](=O)[O-])c1	ALDH1A1 block 0.32µM, LMNA splice mod inconclusive, HPGD block 20µM
N#C/C(=N\Nc1ccc(S(=O)(=O)N2CCCCC2)cc1)C(N)=S	HTT ATP protect inconclusive, ALDH1A1 block 12.6µM, LMNA splice mod inconclusive, HttQ103 aggreg inconclusive
Cc1ccc(NCc2ccco2)cc1C	ALDH1A1 block inconclusive (no result: HPGD block)
Cc1ccccc1NC(=O)Cc1cn(C)c2ccccc12	none
Cc1ccc(NC(=O)c2cc(C)n(-c3ccccc3)c2C)cc1	ALDH1A1 block inconclusive, LMNA splice mod inconclusive, HPGD block 20µM, HttQ103 aggreg inconclusive
NC1=NC(=O)/C(=C\c2cccnc2)S1	LMNA splice mod inconclusive, HttQ103 aggreg 8.9µM (no result: HPGD block)
CC(=O)Nc1cc(C(F)(F)F)ccc1N1CCOCC1	none
CCOc1ccc2nc(N3CCC(C(=O)N4CCN(C(=O)c5ccco5)CC4)CC3)sc2c1	ALDH1A1 block 16µM, LMNA splice mod inconclusive
O=C1/C(=C\c2ccc([N+](=O)[O-])cc2)CCc2ccccc21	KinaseGlo FLuc 12.6µM
CN(C)N1C(=O)CC(N2CCCC2)C1=O (configuration not stated)	ALDH1A1 block 22.4µM (no result: LMNA splice mod, HPGD block)
CCCc1c(C)nc2ccc(OC)cc2c1SCCC(=O)O	HPGD block inconclusive
O=c1c(Cc2ccc(Cl)cc2)c(O)ccn1Cc1ccccc1	LMNA splice mod inconclusive, HttQ103 aggreg inconclusive
C[n+]1cccc2c(Br)ccc([O-])c21	ALDH1A1 block inconclusive (no result: LMNA splice mod, HPGD block, KinaseGlo FLuc)
N=C1S/C(=C\c2ccccc2F)C(=O)N1c1ccc(F)cc1	none
COc1cc(NC(=O)c2nnn(Cc3ccc(SC)cc3)c2N)cc(OC)c1	ALDH1A1 block 7.9µM
CCN(CC)CCCNC(=O)c1ccc(N2CCCCC2)c(NS(=O)(=O)c2ccc(C)cc2)c1	ALDH1A1 block 14.1µM, HttQ103 aggreg inconclusive (no result: LMNA splice mod, HPGD block)
Nc1cnn(Cc2ccccc2F)c1	ALDH1A1 block 14µM (no result: HPGD block)
C=C(C)c1cccc(C(C)(C)NC(=O)Nn2cnnc2)c1	none
COc1cccc(OC)c1OCCCOc1ccc(C)cc1Br	LMNA splice mod inconclusive, HPGD block 22µM
COc1cccc(OC)c1OCCCOc1ccc([N+](=O)[O-])cc1Cl	LMNA splice mod inconclusive, HPGD block 16µM
COc1ccc2cc(CN(Cc3ccco3)C(c3nnnn3C3CCCCC3)C(C)C)c(=O)[nH]c2c1 (configuration not stated)	ALDH1A1 block 16µM
COc1ccc(N2CCN(C(=O)c3ccc(NS(=O)(=O)c4cccc(F)c4)cc3)CC2)cc1	ALDH1A1 block inconclusive, LMNA splice mod inconclusive, HttQ103 aggreg inconclusive
Cc1ccc(OCCN2C(=O)C(=O)c3cccc(C)c32)cc1	ALDH1A1 block 0.2µM, LMNA splice mod inconclusive (no result: HPGD block)
Cc1ccc(-c2csc(-c3ccncc3)n2)cc1	LMNA splice mod inconclusive (no result: HTT ATP protect, HPGD block, HttQ103 aggreg)
COC(=O)c1ccc2c(c1)SC1=C(CCCC1=O)N2	HPGD block 40µM, HttQ103 aggreg inconclusive
CC(=O)Nc1ccc(C(=O)CSc2ncn(-c3ccccc3)n2)cc1	ALDH1A1 block inconclusive, HPGD block 13µM
CCCc1cc(=O)[nH]c(SCc2cccc(C)c2)n1	ALDH1A1 block inconclusive, HPGD block 14µM
CC(=O)OC1CC2C(C)(C)C(O)CC(O)[C@@]2(C)C2CC[C@@]3(C)C(=CC(=O)OC3c3ccoc3)[C@]12C (some centres not stated)	ALDH1A1 block inconclusive, HPGD block 20µM (no result: LMNA splice mod, HttQ103 aggreg)
N#Cc1ccccc1NC(=O)c1cc(=O)c2ccccc2o1	LMNA splice mod inconclusive, HttQ103 aggreg inconclusive (no result: HPGD block)
Cn1cnnc1SCc1ccccc1	none
CCN(C(=O)CCc1nc(-c2ccc(OC)cc2)no1)c1cc(OC)ccc1OC	LMNA splice mod inconclusive, HPGD block 14µM, HttQ103 aggreg inconclusive
Cc1ccc(S(=O)(=O)NNC(=O)C(=O)NNS(=O)(=O)c2ccc(C)cc2)cc1	LMNA splice mod inconclusive (no result: HPGD block)
Cc1cc(C(F)(F)F)nc(SCC(=O)Nc2cc(C)on2)n1	none
CC(C)NC(=O)CN(C(=O)CCC(=O)Nc1ccccn1)c1ccc(F)c(Cl)c1	LMNA splice mod inconclusive
CCCn1nc2ccccc2c1P(=N)(N1CCOCC1)N1CCOCC1	none
O=C(NC1CCCC1)c1ccc(CNc2c(N3CCOCC3)c(=O)c2=O)cc1	HPGD block 7.9µM
CN(C)Cc1nc2ccccc2c(=O)n1Cc1nc(-c2cc3ccccc3o2)cs1	LMNA splice mod inconclusive
O=C(CN1NS(=O)(=O)c2ccccc2C1=O)Nc1ccccc1OC(F)F	none
O=C(NC(=S)Nc1ccc(NC(=O)c2cccs2)cc1)c1cc2ccccc2o1	none (no result: HTT ATP protect)
Cc1cccc(OCCN2C(=O)c3ccccc3C2=O)c1	none (no result: LMNA splice mod, HPGD block)
Cc1occc1C(=O)NCc1ccccc1	none
CNC(=O)[C@H]1O[C@@H](n2cnc3c(NCc4cccc(I)c4)nc(Cl)nc32)[C@H](O)[C@@H]1O	none (no result: LMNA splice mod, HPGD block, HttQ103 aggreg, KinaseGlo FLuc)
Cc1ccccc1C(=O)NCCCCc1ccccc1	HPGD block inconclusive
Nc1c(N=Nc2ccc(-c3ccc(N=Nc4cc(S(=O)(=O)O)c5ccccc5c4N)cc3)cc2)cc(S(=O)(=O)O)c2ccccc12	ALDH1A1 block 25µM, HPGD block 16µM, KinaseGlo FLuc inconclusive (no result: LMNA splice mod)
CC(SCc1ccccc1)C(=O)NN=C1CCN(C)CC1 (configuration not stated)	ALDH1A1 block 1.26µM
CN(C)S(=O)(=O)c1ccc(N2CCCC2)c(C(=O)N2CCN(c3ccc([N+](=O)[O-])cc3)CC2)c1	ALDH1A1 block 14.1µM (no result: HPGD block)
Cc1ccccc1NC(=O)CSc1nnc(-c2ccoc2C)n1CCc1ccccc1	none
O=C(N/N=C/c1cc([N+](=O)[O-])ccc1O)C1CCCCC1	HttQ103 aggreg 10µM
O=C(c1ccco1)N1CCN(C(=O)C2CCCN(S(=O)(=O)Cc3ccccc3)C2)CC1 (configuration not stated)	ALDH1A1 block inconclusive
